These results are taken from ChEMBL document CHEMBL4513216, “Probing the Open Global Health Chemical Diversity Library for Multistage-Active Starting Points for Next-Generation Antimalarials” (ACS Infect Dis, 2020).

Structures are written as SMILES. Out of some 69,000 compounds screened, about 8,600 (12%) showed an effect of 50% or more. Shown is part of a subset that was picked to be rich in strong results.

This experiment relates to Plasmodium berghei. In words: Screen against P. berghei liver stage (PbLuc), transformed with Luciferase, at 10uM. The note with it: tested at 10 uM. It counts as functional, HepG2.
On to `O=C(C1CCCCO1)N1CCc2ncnc(NCCO)c2CC1` (stereo not drawn), for which the INHIBITION is on record as 25.8%. With `c1ccc(CN2CCNCC(Cc3cnccn3)C2)cc1` (stereo not drawn), the INHIBITION was found to be -11.4%. The result for `COc1ccccc1C(=O)NS(=O)(=O)c1cncc(Br)c1` reads 28.3%.

For `CC(C)c1nn(C)c(N(C)C)c1CNCc1ccc2c(c1)OCCO2`, the INHIBITION is reported as 19.6%. The figure for `CC1COCCN1Cc1nc(C(C)(C)C)no1` (stereo not drawn) is 15.2%; for `Cc1ccc(-c2noc(CN3CCC(N4CCNC4=O)CC3)n2)cc1` it is 86.8%. The figure for `CC(C)(C)c1cc(CN2C[C@@H]3CC[C@H]2CN(Cc2ccccn2)C3)n[nH]1` is -2.73%. For the compound `CSCCCN1CC[C@@]2(O)CCN(c3ncccn3)C[C@H]2C1`, the INHIBITION is recorded as 38.3%. The figure for `Cc1ccc(N2CC[C@H]3C[C@H](C(=O)NCc4ccco4)O[C@H]3C2)nn1` is 14.5%; for `CNc1ncccc1C(=O)N1CCN(Cc2ccc(C)cc2)C(=O)C1C` (stereo not drawn) it is -11.5%. As for `Cc1nc2[nH]cnc(Nc3ccn(C)n3)c-2n1`, the INHIBITION turned out to be 25.9%. On to `CCN1CC(COC(=O)c2cc(C)nn2CC)CC1=O` (stereo not drawn), for which the INHIBITION was found to be 50.4%.

In the case of `COCCN1CCC(NCc2c(F)cccc2F)C1` (stereo not drawn), the INHIBITION is listed as 25.4%. The result for `Cc1cccc(Nc2nccnc2C2CCCN2CC(=O)N(C)C)n1` (stereo not drawn) reads 46.1%.

For the compound `N#Cc1cccc(OC23CCCN(CC2)C3)c1` (stereo not drawn), the INHIBITION is 21.2%. The figure for `O=C1CC[C@H]2CN(Cc3cccnc3)CC[C@H]2N1CCc1c[nH]cn1` is 23.9%; for `CN1C(=O)[C@@H]2CC[C@H]1CN(S(=O)(=O)c1ccc(Cl)cc1Cl)C2` it is 24.3%. In the case of `c1ccc(COC2C[C@@H]3CN(Cc4cncnc4)C[C@@H]3C2)cc1` (stereo partly drawn), the INHIBITION came to 28%. The figure for `O=S(=O)(Nc1cnc(N2CCOCC2)nc1)c1ccc(C(F)(F)F)cc1` is -18%; for `CNc1nc2c(s1)C(c1cc(Cl)ccc1F)CC(=O)N2` (stereo not drawn) it is 35.8%.

As to `COc1cc(CNC(=O)c2c(C)noc2C)ccn1`, the INHIBITION was determined as 32.15%. The figure for `CSc1ccccc1CN1C[C@H]2C(=O)N(CC3CC3)C[C@@]2(C(=O)O)C1` is -26.9%; for `O=C(c1cncc(NCC2COc3ccccc3C2)n1)N1CCCC1` (stereo not drawn) it is 33.7%; for `O=C1CC2(CCN(Cc3ccc(-c4ccccc4)s3)C2)C(=O)N1` (stereo not drawn) it is 21.2%. The result for `Cn1cc(CC2CC(=O)N(Cc3ccc(OC(F)F)cc3)C2=O)cn1` (stereo not drawn) reads 16.6%. Consider `CC(C)n1cc(CN2CCCN(C(=O)C3CCOC3)CC2)cn1` (stereo not drawn), for which the INHIBITION was determined as -29.1%.

With `NC(=O)c1cncc(N2CCN(Cc3cccc4nsnc34)CC2)n1`, the INHIBITION is recorded as -47.8%.

For `CN1CCN(Cc2ccc(-c3ccc4[nH]ccc4c3)nc2)CC1`, the INHIBITION was 27.5%. For `CC(C)COCC1CN(Cc2ccc3c(c2)OCO3)Cc2ncn(C)c21` (stereo not drawn), the INHIBITION was 55.1%. The result for `CCN(Cc1ccc2c(c1)OCCO2)C(=O)NC(C)Cn1cccn1` (stereo not drawn) reads 45.7%. The result for `CN1CCOC(CNCc2coc(-c3ccccc3)n2)C1` (stereo not drawn) reads 22.5%. `COc1ccc2c(c1)OCC(CNC1CCc3nc(C)nn3C1)=C2` (stereo not drawn): the INHIBITION was 85.2%. Turning to `O=c1c2sccc2nc2n1CCN(Cc1cccs1)CC2`, the INHIBITION was -3.41%. As for `CN(CC(C)(C)C)S(=O)(=O)c1ccc(C(F)(F)F)nc1`, the INHIBITION was 33.7%. The figure for `CCc1noc(C(C)N2CCN(Cc3noc(C)n3)CC2)n1` (stereo not drawn) is 61.3%. In the case of `COc1ccc(CN(CCC#N)CCN2CCOCC2)c(OC)c1`, the INHIBITION came to 31.9%.

As to `CCc1noc(CC)c1CNC(=O)Nc1ccc2[nH]nnc2c1`, the INHIBITION was 27.2%. The result for `COc1ccccc1-n1cc(C(=O)NCCCn2ccnn2)cn1` reads -12.5%; that for `CC(C)c1nc(CCn2cncn2)n(-c2ccc3c(c2)OCCO3)n1`, 3.96%. The figure for `Cc1nc(NC(=O)C(C)N(C)Cc2cccc(C#N)c2)sc1C` (stereo not drawn) is -24.7%. The result for `O=C(Cc1ccc2c(c1)OCCO2)NCc1ccc(-n2cncn2)nc1` reads 19.2%. Turning to `O=C(CCc1ccccc1)NCC1CCN(Cc2ccccc2)CC1`, the INHIBITION is reported as 54.2%.

As to `CCC(C)Oc1ccc(CNCCc2c[nH]cn2)cc1Cl` (stereo not drawn), the INHIBITION stood at 66.8%.

Turning to `Cc1cnn(CC2CN(Cc3nc4ccccc4s3)CCO2)c1` (stereo not drawn), the INHIBITION stood at 74.4%. Turning to `CCOc1cc(CNC(=O)c2cnn(CC)c2C(F)(F)F)ccn1`, the INHIBITION came to 70.4%.

As for `CCC(CNC(=O)c1cc(OC)ccc1Br)N1CCc2ccccc2C1` (stereo not drawn), the INHIBITION worked out at 33.5%. The figure for `Cc1cc(=O)c2ccccc2n1CC1CCN(C(C)C)C1` (stereo not drawn) is 53.9%; for `O=C1CN(Cc2cn(CC3CCN(C4CCSCC4)CC3)nn2)CCN1` it is 32.2%. Regarding `COCCN1CC2(CCCN(Cc3cc(=O)c(OC)co3)C2)CCC1=O` (stereo not drawn), the INHIBITION turned out to be 23.9%. Turning to `O=C(c1ccnnc1)N1CCc2ncnc(C3CCOC3)c2CC1` (stereo not drawn), the INHIBITION is 38.1%. The figure for `CN1CCN(CCCNCc2cc(O)c3cc(F)ccc3n2)CC1` is 65.6%; for `CC(C)c1cc(N(C)Cc2noc(C3CCCC3)n2)n2nccc2n1` it is 46.4%.

On to `Cn1ncc2c(N3CCC3)nc(-c3ccncc3)nc21`, for which the INHIBITION came to -3.83%.
